# According to PubChem BioAssay (NCI):
# Compounds without any hit were thinned out: in the full panel of roughly 83,000, 20% have a hit.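 Assay: single dose, 48 h. Readout: percent growth (0 = no net growth; negative = cell death). Active: <10.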 Calls of active or inactive are those of the source.
# System: M14 melanoma
# Assay: NCI-60 one-dose screen, 48 h (100 = growth as untreated, 0 = no growth, -100 = all killed)
# Conditions: 10 µM unless noted
# Description: Growth inhibition of the M14 human tumor cell line is measured as a screen for anti-cancer activity. Cells are grown in 96 well plates and exposed to the test compound for 48 hours. Compounds are tested at a single concentration, which is 10^-5 M for most compounds. The reported endpoint is percent growth (GI% or GIPRCNT), where numbers from 0 - 100% represent growth inhibition, and numbers from -100% - 0 represent cell death. For example, a value of 40 represents 60% growth inhibition. A value of 0 means no net growth occurred over the course of the experiment. A value of -40 indicates 40% of cells at the beginning of the experiment died by the end of the experiment. A value of -100 means all cells are dead at the end of the experiment.
# NCI-60 Human Tumor Cell Lines Screen was performed using the standard one-dose NCI protocol, which is described in more detail at https://dtp.cancer.gov/discovery_development/nci-60/default.htm.
# Compounds with GIPRCNT values below 10 were considered active. Activity score was based on GIPRCNT using the following formula: […]
# Score is 0 for GIPRCNT values of 100 or above, 50 for GIPRCNT values of 0, and 100 for GIPRCNT values of -100.
row,SMILES,growth
1,Cn1ncc(CC(=O)O)c1-n1nnc2cc(Cl)ccc2c1=O,100% (inactive)
2,CC(C)CCc1nc2ccc(NCc3ccc(OCCN4CCC(C)CC4)cc3)cc2[nH]1,33.2% (inactive)
3,CCOC(=O)CCC(=O)P(=O)(O)O,92.4% (inactive)
4,COC(=O)CNC(=O)c1ccc(NC(=O)c2[nH]c(C)c(Cl)c2Cl)c(O[C@H]2CCNC2)c1,107% (inactive)
5,CCCCCCCCNC(=O)[C@@H](N)CSCOC(C)=O,34.2% (inactive)
6,CN(C)c1ccc(Cc2cc(-c3ccccc3)nn(C/C(=N/O)c3ccccc3)c2=O)cc1,57% (inactive)
7,COc1cc2c(cc1OC)CC[N+](CCC[N+](C)(C)C)=C2,91.7% (inactive)
8,COc1ccc(Nc2nccc(Nc3ccc4[nH]ncc4c3)n2)cc1,33% (inactive)
9,O=C1NCCN1/N=C/c1c(Cl)n(Cc2ccc(Cl)cc2)c2ccccc12,114% (inactive)
10,O=[N+]([O-])c1ccc(N/N=C\c2cc(Cl)ccc2O)nc1,17.1% (inactive)
11,COC(=O)[C@H](C)NC(=O)[C@@H]1CCCN1C(=O)CNC(=O)[C@H](C)N,103% (inactive)
12,O=C1c2ccccc2C(=O)c2cc(Cn3c[n+](Cc4ccc5ccccc5c4)c4ccccc43)ccc21,38.7% (inactive)
13,Nc1n[nH]c2cccc(C#Cc3cccc(C(=O)Nc4ccc(Cl)c(C(F)(F)F)c4)c3)c12,23% (inactive)
14,CC1=C(C(=O)c2ccccc2)C(c2ccc3c(c2)OCO3)NC(=S)N1 (stereo not given),34.6% (inactive)
15,C#Cc1cccc(Nc2nc(Cl)nc3cc(NC(=O)CCl)ccc23)c1,-52.2% (active)
16,COc1ccc(CNc2c3ccccc3nc3ccccc23)cc1OC,17.7% (inactive)
17,O=C1c2cccnc2C(=O)c2c1c(C(=O)OCCCN1CCOCC1)c1ccccn21,-81.2% (active)
18,O=C(/C=C/c1ccco1)Nc1ncc(Cc2ccc(F)cc2)s1,16.7% (inactive)
19,CCN1C(=O)N(CC)C2C1NN=c1s/c(=C\c3ccc(F)cc3)c(=O)n12 (stereo not given),12.6% (inactive)
20,CCN(CC)CCOc1ccc(/C(=C(\C)Cc2ccc(OC)cc2)c2ccc(O)cc2)cc1,-77.3% (active)

row,SMILES,growth
1,CCCCCCCC/C=C\CCCCCCCCOc1ccc(CC(=O)NCC[N+]2(C)CCCC2)cc1,71.4% (inactive)
2,Cc1nn(-c2ccccc2)c(Oc2ccccc2)c1/C=N/NC(=O)Cn1c(=O)sc2ccccc21,56.2% (inactive)
3,O=C(/C=C\c1ccc(O)c(O)c1)c1ccccc1O,93.5% (inactive)
4,O=c1ccc2nc(-c3ccccc3)nn(-c3ccccn3)c-2c1,105% (inactive)
5,C=C(C[n+]1ccccc1)[C@@H]1CC[C@]2(C(=O)OC)CC[C@]3(C)[C@H](CC[C@@H]4[C@@]5(C)CCC(=O)C(C)(C)[C@@H]5CC[C@]43C)[C@@H]12,87% (inactive)
6,CC1(C)CC[C@]2(CO)CC[C@]3(C)[C@H](CC[C@@H]4[C@@]5(C)CC[C@H](O)C(C)(C)[C@@H]5CC[C@]43C)[C@H]2[C@H]1O,99.7% (inactive)
7,CS(=O)(=O)c1cccc(Nc2ncc3cc(-c4ccccc4Cl)ccc3n2)c1,5.89% (active)
8,C=CCNc1nc(O)c(/C=C2\C=Nc3ncccc32)s1,24.5% (inactive)
9,O=C(N/N=C/c1ccccc1Cl)c1ccccc1Nc1ccnc(C(F)(F)F)c1,23.1% (inactive)
10,COCCNC(=O)Cc1cc(-c2ccc(Cl)cc2)n(-c2ccccc2)c1C,88.1% (inactive)
11,O=c1n(C2OC(CO)C(O)C2O)ccc2nccn12 (stereo not given),105% (inactive)
12,CN1CCN(Cc2ccc(NC(=O)c3cncc(C#Cc4c(N)ncc5ccccc45)c3)cc2C(F)(F)F)CC1,-73.9% (active)
13,COC1CC(O)C2=C(CC3C(/C(C)=C\CC=C(C)C)CCC3(C)O2)C1=O (stereo not given),106% (inactive)
14,O=C(O)/C=C\C(=O)Nc1ccc2c(c1)Cc1cc(F)ccc1-2,96.4% (inactive)
15,COc1c(O[C@@H]2OC(CO)[C@H](O)[C@H](O)C2O)cc2oc3cc(O)c(CC=C(C)C)c(O)c3c(=O)c2c1CC=C(C)C (stereo not given in full),86.2% (inactive)
16,C=C1C(=O)O[C@H]2[C@H]1CC/C(CNC(=O)/C=C/c1cc(OC)c(OC)c(OC)c1)=C\CC[C@@]1(C)O[C@@H]21,-32.3% (active)
17,COc1ccc(/C=C/C(=O)c2ccc(-n3cc(CN4CCN(c5cc6c(cc5F)c(=O)c(C(=O)O)cn6C5CC5)CC4)nn3)cc2)cc1,59% (inactive)
18,O=C1/C(=C/c2ccc(Br)cc2)COc2ccc(O)cc21,83.7% (inactive)
19,COC12C=C/C(=C(/C(=O)OCc3ccccn3)C(=O)CCCCCCCCC3(OC)C=C/C(=C(/C(=O)OCc4ccccn4)C(=O)CCCCCCCC1)O3)O2,-23.3% (active)
20,Nc1nc(N)c2c(n1)NC(c1cccc(Nc3ccnc4cc(C(F)(F)F)ccc34)c1)CC(c1ccc(Cl)cc1)=N2 (stereo not given),29.7% (inactive)
